Screens: PubChem BioAssay, several laboratories
PREPL inh: inhibitors of human prolyl oligopeptidase-like enzyme PREPL; inhibition, % at 5.96 µM; AID 2751; Q4J6C6; hit rate 0.68% among 320,000; recombinant PREPL, fluorescence polarization activity-based probe; in the data active = inhibition above about 43%
ALR inh: human ALR oxidase inhibition via reduced H2O2 | inhibition, % (no concentration beside the values) | purified ALR, DTT oxidation, H2O2 HRP-luminol luminescence | hit rate 3.8% among 290,000 | AID 485317;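 active = mean replicate inhibition above about 79%, with every replicate also reaching it, limit read from the data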
Target sequence (P55789 whole entry, looked up): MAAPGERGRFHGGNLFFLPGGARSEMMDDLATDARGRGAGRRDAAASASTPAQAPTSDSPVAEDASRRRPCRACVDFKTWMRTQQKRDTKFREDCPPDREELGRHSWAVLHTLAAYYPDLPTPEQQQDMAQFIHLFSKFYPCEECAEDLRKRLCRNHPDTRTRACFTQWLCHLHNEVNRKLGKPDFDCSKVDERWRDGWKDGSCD
AI-2 QS mod: Vibrio harveyi AI-2 quorum sensing modulation | Vibrio harveyi JMH597 AI-2 luminescence/OD600 ratio, 9 h; hits give low values; strain lacks LuxN and CqsS sensors; 0 = neutral-control median | activity change, % at 7.5 µM | hit rate 0.4% among 300,000 | AID 2094; in the data active = activity change below about -75%, passing the limit was not always enough;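 also: luminescence divided by OD600 gain over 9 h not by final OD600 alone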
CHT PAM: human CHT allosteric activation. CHT-expressing cells, membrane potential dye, choline EC20; hits give high values; LV-AA mutant CHT in HEK293 cells. hit rate 0.49% among 310,000. B-score at 10 µM. Q9GZV3;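 active = initial fluorescence not abnormally high and integrated response B-score, plate-corrected, over 3 SD above library mean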
CHT block: human CHT choline transport inhibition; B-score at 10 µM; Q9GZV3; hit rate 0.86% among 310,000; CHT-expressing cells, membrane potential dye, choline response; hits give low values;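 active = B-score over 3 SD under the library average, and starting fluorescence ratio not unusually high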;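 also: choline stimulus applied at its EC90 after an EC20 pre-addition; B-score computed on integrated fluorescence ratio after choline addition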
CHT inh conf: confirmation of human choline transporter CHT inhibitors; shares compounds with CHT block; CHT-expressing cells, choline membrane potential dye; LV-to-AA substituted CHT, HEK293 cells; CHT activity remaining % of control (hits give low values), % at 10 µM; hit rate 70% among 2,400; AID 493221;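 active = choline transporter activity left, mean of duplicates at 10 µM, below buffer-only control mean minus 3 SD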;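 also: depolarization triggered by choline at its EC90 following an EC20 pre-addition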
HEK293 CHT ctr: CHT inhibitor counter-screen hit in parental HEK293 cells; shares compounds with CHT block; membrane potential dye, choline response; active = decrease or increase beyond buffer ±3SD; membrane potential ratio readout (active if shifted either direction beyond buffer ±3SD; no single direction) at 10 µM; hit rate 4% among 2,400;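 also: parental cells lack the transporter so any hit is non-specific; ratio is peak minus trough fluorescence over baseline after EC90 choline challenge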
Hits are given with their value; i = inactive; nt = no result shown. Most compounds without a hit are left out; they make up all but 5% or so of the library.

SMILES	PREPL inh	ALR inh	AI-2 QS mod	CHT PAM	CHT block	CHT inh conf	HEK293 CHT ctr
CCCN1C(=O)c2ccccc2NC1c1cc(OC)c(OC)c(OC)c1 (stereo unspecified)	i	i	i	i	i	nt	nt
O=C(COC(=O)c1cc(=O)c2ccccc2o1)NC1CCCC1	i	i	i	i	i	nt	nt
CN(C(=O)c1cc2ccccc2oc1=O)C1(C)CCS(=O)(=O)C1 (stereo unspecified)	i	i	i	i	i	nt	nt
CCOC(=O)c1nn(-c2ccc(Cl)cc2)c2nnc(Cc3ccc(C)cc3)c(=O)n12	i	nt	i	i	-5.9	i	i
CN1CCN(c2oc(Cc3cccc4ccccc34)nc2C#N)CC1	i	i	i	i	-7	62%	i
Cn1c(C(=O)O)c(C=O)c2ccccc21	i	i	i	i	-6.7	i	i
CCn1c(SCC(=O)c2ccccc2)nnc1-c1cccs1	i	nt	i	i	-6.6	68%	i
O=C(CSc1c2c(nc3ccc(Cl)cc13)CCCC2)NCCCN1CCOCC1	i	97.7	i	i	-8.63	18.2%	i
COc1ccc(/C=C2/N=C3CCCCCN3C2=O)cc1OC	i	i	i	i	i	nt	nt
Cc1ccnc(NC(=O)CCCc2c[nH]c3ccccc23)c1	i	i	i	i	i	nt	nt
O=C1C(=O)N(CCN2CCOCC2)C(c2cccnc2)/C1=C(/O)c1ccccc1 (stereo unspecified)	i	nt	i	i	i	nt	nt
COc1ccc(NC(=O)CN(C)C(=O)CCNS(=O)(=O)c2ccc(Br)cc2)cc1	i	i	i	i	i	nt	nt
Cc1ccc(C(=O)NNC(=S)NC(=O)COc2ccccc2)cc1	i	i	i	i	-6.08	i	i
C/C(=N\NC(=O)c1c(Cl)cnn1C)c1cccnc1	nt	nt	i	nt	nt	nt	nt
Oc1ccccc1/C=N/N1CCCCC1	i	i	i	i	i	nt	nt
Cn1c(/C=C/N(Cc2ccccc2)c2ccccc2)c([N+](=O)[O-])c(=O)n(C)c1=O	i	i	i	i	-8.36	49.5%	i
CC[C@H](C)[C@H](NC(=O)c1ccc(Cl)cc1)C(=O)OCC(=O)c1ccc2c(c1)NC(=O)CO2	i	i	i	i	-5.7	32%	i
CCOC(=O)C1CCN(C(=O)Cn2cnc3sc(C)c(S(=O)(=O)N4CCCCC4)c3c2=O)CC1	i	i	i	i	i	nt	nt
CC1CCCCC1NC(=O)CSc1nnc(CC(=O)Nc2ccccc2F)n1C (stereo unspecified)	i	nt	i	i	i	nt	nt
O=c1[nH]cc(N=Cc2cc(Cl)cc(Cl)c2O)c(=O)[nH]1	i	i	i	i	-13	51%	i
O=S(=O)(NCCNc1ncc(C(F)(F)F)cc1Cl)C(F)(F)F	i	i	i	i	-9.6	42%	i
COc1cccc(/C=N/NC(=O)C[n+]2ccccc2)c1O	i	i	i	i	i	nt	nt
CCn1c(SCC(=O)NCC(=O)Nc2ccc(F)cc2)nnc1-c1cccs1	i	i	i	i	-6	i	i
CC(C)NC[C@H](O)c1ccc(O)c(O)c1	i	i	nt	i	i	39%	i
CN(C)S(=O)(=O)c1ccc(C(=O)Nc2ccc(S(=O)(=O)NC3=NCCCCC3)cc2)cc1	i	i	i	i	i	nt	nt
SMILES	PREPL inh	ALR inh	AI-2 QS mod	CHT PAM	CHT block	CHT inh conf	HEK293 CHT ctr
Cc1ccc(S(=O)(=O)N2CC(C)N(C(=O)N3CCOCC3)C2)cc1 (stereo unspecified)	i	i	i	i	i	nt	nt
N#C/C(=N/Nc1ccc(OC(F)(F)F)cc1)C(N)=S	i	i	i	i	-11	30%	i
Cc1oc(-c2ccc(Cl)cc2)nc1CS(=O)CC(=O)NCc1ccc2c(c1)OCO2 (stereo unspecified)	i	i	i	i	i	nt	nt
Cc1ccc(-c2ccccc2NC(=O)CCl)o1	i	i	i	i	i	nt	nt
CC(O)c1cccc(NC(=O)CC(c2ccccc2)c2ccccc2)c1 (stereo unspecified)	i	i	i	i	-7.5	45%	i
O=C(NC1CCCCC1)c1ccc(S(=O)(=O)NCc2ccco2)cc1	i	i	i	i	-5.48	i	i
